Read-out in test [1]: catalase (CAT), CAT (gene 847)
The test is described as follows: LTEA_HepaRG_CAT: Life Technologies and Expression Analysis (LTEA) Assay for catalase (CAT) using HepaRG (AID 2283452). To be noted: mRNA level, 48 h; actives raise or lower the signal. A digest of the protocol: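 HepaRG cells in serum-free induction medium, 0.5% DMSO vehicle, exposed 48 h in duplicate over 8 half-log concentrations from 100 uM. CAT mRNA measured by qRT-PCR, normalized to ACTB, GAPDH, POLR2A; bidirectional fit versus DMSO.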

Read-out in test [2]: flavin-containing dimethylaniline monooxygenases 3 (FMO3), FMO3 (gene 2328)
Nature of the test: LTEA_HepaRG_FMO3: Life Technologies and Expression Analysis (LTEA) Assay for flavin-containing dimethylaniline monooxygenases 3 (FMO3) using HepaRG (AID 2283453). To be noted: mRNA level, 48 h; actives raise or lower the signal. A digest of the protocol:
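HepaRG, 48 h exposure, 8-pt half-log series from 100 uM, 0.5% DMSO vehicle, duplicates; FMO3 transcript by Fluidigm TaqMan qRT-PCR, housekeeping-normalized; gain/loss fit vs DMSO.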

Read-out in test [3]: Cytochrome P450 (CYP1A1), CYP1A1 (gene 1543)
The test is described as follows: LTEA_HepaRG_CYP1A1: Life Technologies and Expression Analysis (LTEA) Assay for Cytochrome P450 (CYP1A1) using HepaRG (AID 2283454). To be noted: mRNA level, 48 h; actives raise or lower the signal. A digest of the protocol:
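Differentiated HepaRG cells in serum-free induction medium were exposed in duplicate for 48 h to eight half-log concentrations up to 100 uM in 0.5% DMSO. CYP1A1 mRNA was quantified by TaqMan qRT-PCR, normalized to ACTB, GAPDH and POLR2A.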

Read-out in test [4]: CFLAR gene, CFLAR (gene 8837)
The test is described as follows: LTEA_HepaRG_CFLAR: Life Technologies and Expression Analysis (LTEA) Assay for CFLAR gene using HepaRG (AID 2283455). As to conditions: mRNA level, 48 h; actives raise or lower the signal. Summed up:
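Differentiated HepaRG cells in serum-free induction medium were exposed 48 h in duplicate to eight half-log concentrations up to 100 uM in 0.5% DMSO; mRNA measured by TaqMan qRT-PCR, normalized to ACTB, GAPDH, POLR2A; bidirectional fitting versus DMSO.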

Read-out in test [5]: Forkhead box O1 (FOXO1), FOXO1 (gene 2308)
The test is described as follows: LTEA_HepaRG_FOXO1: Life Technologies and Expression Analysis (LTEA) Assay for Forkhead box O1 (FOXO1) using HepaRG (AID 2283456). To be noted: mRNA level, 48 h; actives raise or lower the signal. A digest of the protocol:
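Differentiated HepaRG cells, in serum-free induction medium with 0.5% DMSO, exposed 48 h in duplicate to 8-point half-log series from 100 uM. FOXO1 mRNA measured by TaqMan qRT-PCR, normalized to ACTB, GAPDH, POLR2A; bidirectional fit versus DMSO.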

Test [6] is described as follows: CEETOX_H295R_TESTO: CeeTox H295R High-throughput Steroidogenesis Assay for Testosterone (TESTO) (AID 2283457).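 As to AC50: cells exposed to chemicals for 48 h before medium collection.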 As to conditions: actives raise or lower the signal. Summed up:
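H295R human adrenal cells in DMEM/F12 with ITS+ and Nu-Serum, exposed to chemicals for 48 h. Testosterone in medium measured by MTBE extraction, reverse-phase HPLC-MS/MS; bidirectional fit versus DMSO baseline. MTT viability checked in same wells.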

Read-out in test [7]: growth arrest and DNA damage 45 (GADD45A), GADD45A (gene 1647)
Nature of the test: LTEA_HepaRG_GADD45A: Life Technologies and Expression Analysis (LTEA) Assay for growth arrest and DNA damage 45 (GADD45A) using HepaRG (AID 2283458). To be noted: mRNA level, 48 h; actives raise or lower the signal. A digest of the protocol: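 Human HepaRG liver cells are treated in duplicate for 48 h with chemicals in 0.5% DMSO, highest concentration 100 uM. Expression is read by qRT-PCR and analyzed in both directions against vehicle.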

Read-out in test [8]: Forkhead box O3 (FOXO3), FOXO3 (gene 2309)
The test is described as follows: LTEA_HepaRG_FOXO3: Life Technologies and Expression Analysis (LTEA) Assay for Forkhead box O3 (FOXO3) using HepaRG (AID 2283459). As to conditions: mRNA level, 48 h; actives raise or lower the signal. A digest of the protocol: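 Differentiated human HepaRG cells, 48 h post-plating, exposed in duplicate for 48 h in serum-free induction medium; 8-point half-log series from 100 uM in 0.5% DMSO. FOXO3 mRNA by TaqMan qRT-PCR, normalized to ACTB/GAPDH/POLR2A; bidirectional fit versus DMSO.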

Read-out in test [9]: ABC Transporter (ABCB1), ABCB1 (gene 5243)
The test is described as follows: LTEA_HepaRG_ABCB1: Life Technologies and Expression Analysis (LTEA) Assay for ABC Transporter (ABCB1) using HepaRG (AID 2283460). To be noted: mRNA level, 48 h; actives raise or lower the signal. Summed up:
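HepaRG cells exposed in duplicate for 48 h in serum-free induction medium to eight half-log concentrations up to 100 uM in 0.5% DMSO. ABCB1 mRNA quantified by qRT-PCR, normalised to ACTB, GAPDH and POLR2A; fitted bidirectionally versus DMSO.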

Read-out in test [10]: growth arrest and DNA damage 45 (GADD45B), GADD45B (gene 4616)
The test is described as follows: LTEA_HepaRG_GADD45B: Life Technologies and Expression Analysis (LTEA) Assay for growth arrest and DNA damage 45 (GADD45B) using HepaRG (AID 2283461). To be noted: mRNA level, 48 h; actives raise or lower the signal. A digest of the protocol: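 Differentiated HepaRG cells, plated 48 h then switched to serum-free induction medium, were exposed 48 h in duplicate to eight half-log concentrations from 100 uM in 0.5% DMSO; mRNA quantified by qRT-PCR, normalized to ACTB/GAPDH/POLR2A, bidirectional fit versus DMSO.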

Read-out in test [11]: ABC Transporter (ABCB11), ABCB11 (gene 8647)
Nature of the test: LTEA_HepaRG_ABCB11: Life Technologies and Expression Analysis (LTEA) Assay for ABC Transporter (ABCB11) using HepaRG (AID 2283463). As to conditions: mRNA level, 48 h; actives raise or lower the signal. A digest of the protocol: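 Differentiated human HepaRG cells in serum-free induction medium, dosed in duplicate for 48 h. Eight-point half-log series from 100 uM in 0.5% DMSO; ABCB11 mRNA by qRT-PCR, normalized to ACTB, GAPDH, POLR2A, fitted bidirectionally versus DMSO.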

Read-out in test [12]: ABC Transporter (ABCC2), ABCC2 (gene 1244)
The test is described as follows: LTEA_HepaRG_ABCC2: Life Technologies and Expression Analysis (LTEA) Assay for ABC Transporter (ABCC2) using HepaRG (AID 2283464). To be noted: mRNA level, 48 h; actives raise or lower the signal. Summed up:
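HepaRG cells were plated 48 h, switched to serum-free induction medium, then exposed in duplicate for 48 h to 8 concentrations (top 100 uM, half-log steps, 0.5% DMSO). ABCC2 mRNA was measured by qRT-PCR normalized to ACTB/GAPDH/POLR2A; bidirectional fitting versus DMSO.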

Read-out in test [13]: Broad substrate specificity ATP-binding cassette transporter ABCG2 (Homo sapiens) (UniProt Q9UNQ0)
The test is described as follows: LTEA_HepaRG_ABCG2: Life Technologies and Expression Analysis (LTEA) Assay for ABC Transporter (ABCG2) using HepaRG (AID 2283465). To be noted: mRNA level, 48 h; actives raise or lower the signal. Summed up: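 Differentiated HepaRG cells were exposed for 48 h in serum-free induction medium to 8 half-log concentrations, top 100 uM, in 0.5% DMSO. ABCG2 mRNA was measured by qRT-PCR, normalized to ACTB, GAPDH and POLR2A, with bidirectional fitting versus DMSO.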

Read-out in test [14]: ATP-citrate lyase (ACLY), ACLY (gene 47)
The test is described as follows: LTEA_HepaRG_ACLY: Life Technologies and Expression Analysis (LTEA) Assay for ATP-citrate lyase (ACLY) using HepaRG (AID 2283466). As to conditions: mRNA level, 48 h; actives raise or lower the signal. Summed up:
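Differentiated HepaRG cells exposed 48 h in serum-free induction medium to eight half-log concentrations up to 100 uM in 0.5% DMSO, duplicates. Transcript measured by Fluidigm TaqMan qRT-PCR, normalized to ACTB, GAPDH, POLR2A; bidirectional fit versus DMSO.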

Read-out in test [15]: Peroxisomal acyl-coenzyme A oxidase 1 (ACOX1) gene, ACOX1 (gene 51)
The test is described as follows: LTEA_HepaRG_ACOX1: Life Technologies and Expression Analysis (LTEA) Assay for Peroxisomal acyl-coenzyme A oxidase 1 (ACOX1) gene using HepaRG (AID 2283467). As to conditions: mRNA level, 48 h; actives raise or lower the signal. Summed up:
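HepaRG cells, plated 48 h then switched to serum-free induction medium, were exposed in duplicate for 48 h to 8-point half-log concentrations up to 100 uM in 0.5% DMSO. ACOX1 mRNA was measured by qRT-PCR, normalized to ACTB/GAPDH/POLR2A, and fitted bidirectionally versus DMSO.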

Read-out in test [16]: Bcl-2 (BAD) gene, BAD (gene 572)
Nature of the test: LTEA_HepaRG_BAD: Life Technologies and Expression Analysis (LTEA) Assay for Bcl-2 (BAD) gene using HepaRG (AID 2283469). As to conditions: mRNA level, 48 h; actives raise or lower the signal. A digest of the protocol:
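Differentiated HepaRG cells were exposed in duplicate in 0.5% DMSO for 48 h to eight-point half-log concentrations up to 100 uM. BAD mRNA was measured by Fluidigm TaqMan qRT-PCR, normalized to ACTB, GAPDH and POLR2A, and fitted bidirectionally against DMSO.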

Read-out in test [17]: Bcl-2 (BAX) gene, BAX (gene 581)
Nature of the test: LTEA_HepaRG_BAX: Life Technologies and Expression Analysis (LTEA) Assay for Bcl-2 (BAX) gene using HepaRG (AID 2283470). To be noted: mRNA level, 48 h; actives raise or lower the signal. A digest of the protocol: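 Concentration-response endpoint fitted in both directions relative to 0.5% DMSO vehicle. Human HepaRG cultures receive test chemicals for 48 h at up to 100 uM; BAX mRNA is quantified by qRT-PCR against housekeeping genes.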

Read-out in test [18]: Cyclin D1 (CCND1), CCND1 (gene 595)
The test is described as follows: LTEA_HepaRG_CCND1: Life Technologies and Expression Analysis (LTEA) Assay for Cyclin D1 (CCND1) using HepaRG (AID 2283451). To be noted: mRNA level, 48 h; actives raise or lower the signal. A digest of the protocol:
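Differentiated human HepaRG cells in serum-free induction medium were exposed 48 h to eight half-log concentrations up to 100 uM in 0.5% DMSO; mRNA quantified by TaqMan qRT-PCR, normalized to ACTB, GAPDH, POLR2A, fitted bidirectionally versus DMSO.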

Read-out in test [19]: ABC Transporter (ABCC3), ABCC3 (gene 8714)
The test is described as follows: LTEA_HepaRG_ABCC3: Life Technologies and Expression Analysis (LTEA) Assay for ABC Transporter (ABCC3) using HepaRG (AID 2283462). As to conditions: mRNA level, 48 h; actives raise or lower the signal. A digest of the protocol:
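HepaRG cells in serum-free induction medium were exposed for 48 h in duplicate to 8-point half-log concentrations topping at 100 uM in 0.5% DMSO. ABCC3 mRNA was measured by qRT-PCR normalized to ACTB, GAPDH and POLR2A, with bidirectional fitting versus DMSO.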

Read-out in test [20]: Alkaline Phosphatase, Placental (ALPP) gene, ALPP (gene 250)
The test is described as follows: LTEA_HepaRG_ALPP: Life Technologies and Expression Analysis (LTEA) Assay for Alkaline Phosphatase, Placental (ALPP) gene using HepaRG (AID 2283468). To be noted: mRNA level, 48 h; actives raise or lower the signal. Summed up:
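Differentiated human HepaRG cells were plated and cultured 48 h, then exposed in duplicate for 48 h in serum-free induction medium to eight half-log concentrations from 100 uM in 0.5% DMSO. ALPP mRNA was measured by TaqMan qRT-PCR, normalized to ACTB, GAPDH, POLR2A.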

The source made the active and inactive calls. The calls were made as follows: active = hit-call score of the fitted dose curve at least 0.9, where 1 is the maximum; inactive = score below 0.9.

Broad substrate specificity ATP-binding cassette transporter ABCG2 (Homo sapiens), sequence (Q9UNQ0 whole entry, looked up): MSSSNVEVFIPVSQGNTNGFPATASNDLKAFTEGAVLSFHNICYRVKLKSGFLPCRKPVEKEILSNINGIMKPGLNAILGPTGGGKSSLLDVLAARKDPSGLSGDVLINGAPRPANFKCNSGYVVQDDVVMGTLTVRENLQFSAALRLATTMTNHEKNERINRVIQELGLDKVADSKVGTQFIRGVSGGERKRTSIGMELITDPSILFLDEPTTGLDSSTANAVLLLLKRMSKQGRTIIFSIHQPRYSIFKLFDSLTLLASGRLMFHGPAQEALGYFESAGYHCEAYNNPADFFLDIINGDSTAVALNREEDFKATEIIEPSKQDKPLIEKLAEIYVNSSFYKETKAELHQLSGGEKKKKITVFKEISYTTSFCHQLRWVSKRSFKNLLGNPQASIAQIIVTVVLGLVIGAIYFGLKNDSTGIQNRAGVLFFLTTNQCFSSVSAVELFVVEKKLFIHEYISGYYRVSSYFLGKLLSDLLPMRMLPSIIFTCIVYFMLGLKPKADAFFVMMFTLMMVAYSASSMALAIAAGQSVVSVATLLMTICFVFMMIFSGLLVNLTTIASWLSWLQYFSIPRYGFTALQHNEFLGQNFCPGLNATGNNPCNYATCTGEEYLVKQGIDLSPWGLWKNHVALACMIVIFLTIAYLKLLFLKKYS

Usually AC50 stands for the midpoint of the concentration-response curve, whichever way the signal moves. As to `Nc1cccc2c(N)cccc12`, the compound was called inactive in test [1], in test [2], in test [4], in [5], in test [6] and in test [7]. The call in test [9], in test [10], in test [12], in test [13], in test [14] and in test [15] was inactive. Further, the outcome in test [16] and in test [17] was inactive. Further, the AC50 in test [3] is 9 µM (active); in [8], 22.4 µM (active); in test [11], 50 µM (active).
As for `COCC(C)OCC(C)O` (centres undefined), the compound was classed as inactive in test [18], in [1], in test [2], in test [4], in test [5] and in test [7]. Moreover, the compound was called inactive in test [8], in test [10], in test [11], in [12], in test [13] and in test [14]. Besides, the call in [15], in test [16] and in test [17] was inactive. In addition, the AC50 in test [3] is 50 µM (active).
Regarding `c1ccc2c(c1)ccc1ccccc12`, the compound was classed as inactive in [1], in test [2], in test [4], in test [5], in [7] and in test [8]. The outcome in test [10], in test [19], in test [11], in test [14], in test [15] and in test [20] was inactive. Besides, the compound was classed as inactive in test [16] and in test [17]. The AC50 in [3] is 50 µM (active); in test [6], 56.2 µM (active); in [12], 9.92 µM (active); in test [13] it was 9.4 µM (active).
Consider `Oc1cc2ccccc2c2ccccc12`, for which the outcome in [1], in test [2], in test [4], in test [5], in test [7] and in test [8] was inactive. Further, the outcome in [9], in test [10], in test [19], in test [12], in test [13] and in [14] was inactive. Besides, the call in test [15], in test [20], in [16] and in [17] was inactive. Moreover, the results for the AC50 in test [3] and in test [11] were 30.7 µM (active) and 38.9 µM (active), respectively.

The record behind these values is PubChem BioAssay (EPA / NIEHS).
